FBA Mtb inh: inhibits M. tuberculosis FBA enzyme. P9WQA3. purified M. tuberculosis FBA, fluorescence read-out. inhibition, % at 1 µM. 360,000 tested, 2.3% active. AID 588726; in the data active means inhibition above about 27%;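 further: 0% = vehicle and 100% = reference inhibitor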
Target sequence (P9WQA3 whole entry, looked up): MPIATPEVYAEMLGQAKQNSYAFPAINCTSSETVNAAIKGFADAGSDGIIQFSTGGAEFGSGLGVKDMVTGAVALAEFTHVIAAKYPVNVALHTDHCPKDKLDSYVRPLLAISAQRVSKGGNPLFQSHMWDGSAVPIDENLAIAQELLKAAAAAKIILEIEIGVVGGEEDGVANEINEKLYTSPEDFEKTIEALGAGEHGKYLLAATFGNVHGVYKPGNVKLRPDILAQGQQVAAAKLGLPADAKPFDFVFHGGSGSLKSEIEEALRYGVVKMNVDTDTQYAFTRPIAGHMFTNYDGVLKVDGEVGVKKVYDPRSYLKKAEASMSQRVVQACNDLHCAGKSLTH
BH1578 lux ind: inducers of Vibrio cholerae quorum light production without autoinducers; V. cholerae BH1578 lux reporter, luminescence, 6 h; 350,000 tested, 0.16% active; AID 588436; activation, % at 18.7 µM; in the data active means activation mostly above about 9.7%, no sharp cut-off
CCHF vOTU inh: CCHFV vOTU protease inhibition; AID 651958; 370,000 tested, 0.55% active; inhibition, % at 11.5 µM; Pep-AMC fluorescence; further: 0% = vehicle wells with enzyme and 100% = no enzyme wells
GDH-TPI counter: GDH-TPI coupled enzyme inhibition counter-screen; inhibition, % at 4.8 µM; GDH-TPI coupled enzyme counterscreen, NADH absorbance; 360,000 tested, 1.2% active;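 further: 0% = DMSO wells and 100% = wells lacking the enzyme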
* marks the source's active call; other numbers are inactive results. The list is not random: actives were taken first. Their share in the collection is about 3.9%. Unless noted, no stated cut-off is given here; in the data, active means inhibition above about 30%; inactive means the rest.

For O=C(CSc1nc2cc(S(=O)(=O)N3CCOCC3)ccc2o1)NC1CCCc2ccccc21 (stereo not drawn) the results were FBA Mtb inh 3, BH1578 lux ind 0, CCHF vOTU inh -22 and GDH-TPI counter 4.
For O=C(Nc1ccc(C(=O)N2CCOCC2)cc1)c1cc(-c2cccnc2)nc2ccc(Br)cc12 the results were FBA Mtb inh 3, BH1578 lux ind inactive, CCHF vOTU inh 16 and GDH-TPI counter 5.
COc1ccccc1N1CCN(CC(O)c2ccccc2)CC1 (stereo not drawn) was read as FBA Mtb inh -1, BH1578 lux ind 0, CCHF vOTU inh 1 and GDH-TPI counter -5.
CC1(C)OC(=O)C(=CNC(=O)c2c(F)cccc2F)C(=O)O1 was read as FBA Mtb inh 2, BH1578 lux ind inactive, CCHF vOTU inh -15 and GDH-TPI counter 1.
`COc1ccc(/C=C(\NC(=O)c2cccs2)C(=O)Nc2ccccc2C)cc1OC` gave FBA Mtb inh 0, BH1578 lux ind -1, CCHF vOTU inh -4 and GDH-TPI counter 38*.
`COc1cc(/C=N/NC(=O)c2nnn(-c3nonc3N)c2C(C)C)ccc1O` gave FBA Mtb inh -3, BH1578 lux ind 0, CCHF vOTU inh 12 and GDH-TPI counter 32*.
For CCC(c1nnnn1CC1CCCO1)N(CCN1CCOCC1)Cc1cc2cc(C)ccc2[nH]c1=O (stereo not drawn) the results were FBA Mtb inh 8, BH1578 lux ind inactive, CCHF vOTU inh 8 and GDH-TPI counter 19.
For CN1c2ccccc2C(C)(C)C12C=Cc1cc(O)ccc1O2 (stereo not drawn) the results were FBA Mtb inh 0, BH1578 lux ind inactive, CCHF vOTU inh 8 and GDH-TPI counter 14.
COc1ccccc1N1CCN(/N=C/C(Cl)=C/c2ccccc2)CC1 was read as FBA Mtb inh -3, BH1578 lux ind 0, CCHF vOTU inh -9 and GDH-TPI counter 11.
Screening COc1ccc(S(=O)(=O)N2CCOC2CNC(=O)C(=O)NCc2ccccc2Cl)cc1 (stereo not drawn) returned FBA Mtb inh 3, BH1578 lux ind inactive, CCHF vOTU inh 14 and GDH-TPI counter 2.
Cc1ccc(-c2ccc(CN3C(C(C)C)C(=O)N(Cc4cn(CC5CCCCC5)nn4)CCS3(=O)=O)cc2)cc1 (stereo not drawn) was read as FBA Mtb inh 1, BH1578 lux ind 1, CCHF vOTU inh 22 and GDH-TPI counter 1.
`Cc1nc(S/C(=C/c2ccc(OCc3ccc(C(=O)O)cc3)cc2)C(=O)O)n[nH]1` gave FBA Mtb inh 4, BH1578 lux ind -1, CCHF vOTU inh 11 and GDH-TPI counter 31*.
Screening CCOC(=O)N1CCC(NC(=O)c2oc3c(c2C)-c2[nH]ncc2CC3)CC1 returned FBA Mtb inh 7, BH1578 lux ind 1, CCHF vOTU inh 2 and GDH-TPI counter -4.
Screening CC(=O)c1ccc(N2C(=O)[C@@H]3[C@H](C2=O)[C@H]2c4ccccc4C=NN2[C@@H]3C(C)=O)cc1 returned FBA Mtb inh 2, BH1578 lux ind -1, CCHF vOTU inh -13 and GDH-TPI counter 17.
Screening COc1ccccc1NC(=O)CCC(=O)OCc1ccc(Br)cc1 returned FBA Mtb inh -2, BH1578 lux ind 0, CCHF vOTU inh 4 and GDH-TPI counter 5.
For CCCCN(CC)CCCNC(=O)c1cn(CC(C)C)c(=O)c2c1c1ccccc1n2C the results were FBA Mtb inh 20, BH1578 lux ind -1, CCHF vOTU inh -31 and GDH-TPI counter 7.
For Cc1ccc(O)c(C(=O)c2cnn(C(=O)Cc3csc(C)n3)c2)c1 the results were FBA Mtb inh 6, BH1578 lux ind -1, CCHF vOTU inh -2 and GDH-TPI counter 13.
For CC1(C)Cc2c(sc(/N=C/N3CCOCC3)c2C#N)C(C)(C)N1 the results were FBA Mtb inh 1, BH1578 lux ind 5, CCHF vOTU inh 2 and GDH-TPI counter 25.
Screening Cc1c(O)c(CN2CCCC2)cc2c3c(c(=O)oc12)CCC3 returned FBA Mtb inh 198*, BH1578 lux ind 0, CCHF vOTU inh -206 and GDH-TPI counter 15.
Screening COc1ccc(C2CC(c3cccs3)n3nc(N)nc3N2)cc1 (stereo not drawn) returned FBA Mtb inh 135*, BH1578 lux ind 0, CCHF vOTU inh -143 and GDH-TPI counter 24.
COc1cccc2c(SCC(=O)N/N=C/c3ccc(O)c(O)c3)cc(C)nc12 was read as FBA Mtb inh -1, BH1578 lux ind 0, CCHF vOTU inh -5 and GDH-TPI counter 14.
`O=[N+]([O-])c1cc([N+](=O)[O-])c2nonc2c1Nc1ccccc1O` gave FBA Mtb inh -23, BH1578 lux ind inactive, CCHF vOTU inh -1 and GDH-TPI counter -1.
For COc1ccc(C2=NOC(C(=O)Nc3ccc4c(c3)OCO4)C2)cc1 (stereo not drawn) the results were FBA Mtb inh 1, BH1578 lux ind 4, CCHF vOTU inh 15 and GDH-TPI counter -5.
`Cc1cc(/C=C(\C#N)C(=O)OCC#N)c(C)n1CC(C)C` gave FBA Mtb inh 1, BH1578 lux ind 0, CCHF vOTU inh 5 and GDH-TPI counter 8.
C[n+]1ccccc1/C=C/c1ccc(F)c(F)c1 was read as FBA Mtb inh -1, BH1578 lux ind inactive, CCHF vOTU inh -3 and GDH-TPI counter 35*.
CC(=O)c1ccc(N2CCN(C(=S)Nc3ccc(Oc4ccccc4)cc3)CC2)cc1 was read as FBA Mtb inh 2, BH1578 lux ind inactive, CCHF vOTU inh 12 and GDH-TPI counter 20.
Screening CCn1cc(C(=O)NCc2cccc(F)c2)c(=O)c2cc(F)c(N3CCN(C(=O)c4ccco4)CC3)cc21 returned FBA Mtb inh 38*, BH1578 lux ind -1, CCHF vOTU inh -2 and GDH-TPI counter 1.
Screening COC(=O)Nc1nnc(/C=C/c2ccccc2)s1 returned FBA Mtb inh active, BH1578 lux ind 0, CCHF vOTU inh -134 and GDH-TPI counter 24.
`O=C(NN=Cc1ccc2c(c1)OCO2)NN=Cc1ccc2c(c1)OCO2` gave FBA Mtb inh -1, BH1578 lux ind 3, CCHF vOTU inh 7 and GDH-TPI counter 38*.
For Cc1ccc(CCNC(=O)C2CCCN(S(=O)(=O)c3c(C)noc3/C=C/N(C)C)C2)cc1 (stereo not drawn) the results were FBA Mtb inh -2, BH1578 lux ind 0, CCHF vOTU inh 10 and GDH-TPI counter 53*.
Screening N#Cc1nc(-c2ccc(Cl)cc2)oc1NCC1CCCO1 (stereo not drawn) returned FBA Mtb inh 154*, BH1578 lux ind 0, CCHF vOTU inh -90 and GDH-TPI counter 1.
CCOC(=O)C1CCN(CC(=O)c2ccc(O)c(C)c2O)CC1 was read as FBA Mtb inh 8, BH1578 lux ind 0, CCHF vOTU inh -1 and GDH-TPI counter 32*.
O=C(c1cccnc1)c1cc2ccccc2[nH]1 was read as FBA Mtb inh 0, BH1578 lux ind 0, CCHF vOTU inh 4 and GDH-TPI counter 35*.
`CN(C)c1ccc2c(=O)cc[nH]c2c1` gave FBA Mtb inh active and CCHF vOTU inh -402.
Screening C=CCn1c(N)c(C(=O)OC(C)CC)c2nc3ccccc3nc21 (stereo not drawn) returned FBA Mtb inh 167*, BH1578 lux ind inactive, CCHF vOTU inh -207 and GDH-TPI counter 20.
Cc1nnc(SC(C)C(=O)Nc2ccc(N3CCOCC3)cc2)n1Cc1ccccc1 (stereo not drawn) was read as FBA Mtb inh 26, BH1578 lux ind -2, CCHF vOTU inh -4 and GDH-TPI counter 3.
Screening Cc1ccc2nc(-c3ccncc3)cc(-c3ccccc3)c2c1 returned FBA Mtb inh 7, BH1578 lux ind 0, CCHF vOTU inh 8 and GDH-TPI counter 11.
`COc1ccc([C@@H]2CC(=O)c3c(O)cc(O[C@@H]4O[C@H](CO[C@@H]5O[C@@H](C)[C@H](O)[C@@H](O)[C@H]5O)[C@@H](O)[C@H](O)[C@H]4O)cc3O2)cc1O` gave FBA Mtb inh 5, BH1578 lux ind 3, CCHF vOTU inh -3 and GDH-TPI counter 8.

Compound activity as filed in PubChem.
